Screens deposited in PubChem BioAssay by National Center for Advancing Translational Sciences (NCATS).
Rows were chosen to be rich in hits. Some 2.6% of all compounds tested hit in one or more screens of this group.
Cruzain inh Det: blocks cruzain activity in presence of Triton detergent; AID 1478; P25779; Potency, µM, inactives show max response, negative = inhibition, most hits filed as inhibitors; hit rate 0.43% among 200,000; purified cruzain, Z-FR-AMC fluorescence, 0.01% Triton;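 further: plate controls were neutral wells for no effect and buffer without enzyme for full effect; nearly all actives have a fitted effect of over 40% in size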
Target sequence (P25779 123-467 limits assumed): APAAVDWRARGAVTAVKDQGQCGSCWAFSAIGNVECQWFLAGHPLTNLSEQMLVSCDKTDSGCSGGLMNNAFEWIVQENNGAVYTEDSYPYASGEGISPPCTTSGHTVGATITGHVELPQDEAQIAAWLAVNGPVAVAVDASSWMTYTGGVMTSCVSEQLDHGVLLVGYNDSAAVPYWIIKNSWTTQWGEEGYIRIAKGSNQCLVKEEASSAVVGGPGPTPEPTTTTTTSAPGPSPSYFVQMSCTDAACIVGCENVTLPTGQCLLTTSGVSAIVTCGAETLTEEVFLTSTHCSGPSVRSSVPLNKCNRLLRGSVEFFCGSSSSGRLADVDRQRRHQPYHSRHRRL
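Compounds were screened in titration against cruzain (1.5 nM) with 0.01% Triton X-100 to counter colloidal aggregation. Activity was the AMC fluorescence increase over 60 s after adding 2 uM Z-FR-AMC at pH 5.5.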
Cruzain inh noDet: blocks cruzain activity in detergent-free assay | P25779 | purified cruzain, Z-FR-AMC fluorescence, no detergent | Potency, µM, for the others: max response, negative = inhibition, actives largely listed as inhibitors | hit rate 2.3% among 200,000 | AID 1476;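 further: plate controls were enzyme without inhibitor for no effect and buffer without enzyme for full effect; nearly all actives have a fitted effect of over 40% in size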
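Detergent-free condition (0.00005% Triton X-100) in acetate buffer pH 5.5 with DTT. 1.5 nM enzyme and compound were pre-mixed 15 min, then 2 uM Z-FR-AMC substrate added; reaction progress from fluorescence change between first and third reads (60 s).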
Starred values were filed as active, the others as inactive; ? = inconclusive. The call rests on the fitted dose curve; in most records, active means well fitted curve in the direction sought with a large enough effect; inconclusive means small, poorly fitted or top-dose-only effect, or another doubt; inactive means no such curve, though single readings can be large; an effect the other way counts as inactive or inconclusive. Potency means the concentration at half of the fitted maximal effect.

SMILES | Cruzain inh Det | Cruzain inh noDet
CC(C)c1ccc(OCC(=O)NCCS(=O)(=O)N2CCN(c3ccc(F)cc3)CC2)cc1 | 0% | 8%
CCC1CCCCN1C(=O)CSc1nc2c([nH]c3ccccc32)c(=O)n1-c1cccc(OC)c1 (stereo not drawn) | -6% | -8%
COc1cccc(C(=O)c2sc(Nc3ccc(F)c(Cl)c3)nc2N)c1 | -1% | -28%
CC(=O)C1CCC2C3CCC4CC(O)CCC4(C)C3CC(O)C12C (stereo not drawn) | 2% | 6%
COc1cccc(NC(=O)CSc2ncc3c(n2)-c2ccc(Cl)cc2N(C)S3(=O)=O)c1 | 1% | 0%
CC(=O)N1CCN(S(=O)(=O)c2cccc(C(=O)Nc3nc4c(s3)CCCC4)c2)CC1 | -9% | ?
Brc1ccc(C2Nc3cccc4cccc(c34)N2)o1 | -12% | 7.9µM*
CC1CCN(c2nn3c(=O)c(C(=O)NC(C)C)cnc3s2)CC1 | 2% | 1%
CCOC(=O)N1CCc2c(sc3c2c(=O)n(-c2ccc(Cl)cc2)c(=O)n3CC(C)C)C1 | -1% | 1%
Cc1ccc(NC(=O)c2cc3c(-c4ccccc4)nn(-c4ccccc4)c3s2)cc1 | -1% | -5%
Cc1ccc2onc(CC(=O)N3CCN(c4cc(Cl)ccc4C)CC3)c2c1 | -4% | -8%
O=C(COC(=O)CNC(=O)c1ccc(Cl)cc1)Nc1ccc(Cl)cc1C(F)(F)F | 8.9µM* | 6.3µM*
COc1ccc(-c2nc3ccc(NS(=O)(=O)c4ccc(Cl)cc4)cc3o2)cc1 | -6% | -23%
Cc1cc(-n2c(C)nc3ccccc3c2=O)ccc1NC(=O)c1cccc([N+](=O)[O-])c1 | -2% | -14%
Cc1ccc(-c2nc3ccccc3[nH]2)cc1NC(=O)c1sc2cc(Cl)ccc2c1Cl | -3% | 7.9µM*
Cc1ccc(C(O)C2=CCCC2=O)cc1 (stereo not drawn) | 1% | -3%
COc1ccc(NC(=O)Cn2cc(S(=O)(=O)N3CCN(c4ccccc4F)CC3)c3ccccc3c2=O)cc1Cl | -1% | 7.9µM*
CC(=O)c1ccc(N2C(=O)N(CC(=O)c3ccc(C)cc3)c3ccccc3S2(=O)=O)cc1 | 0% | ?
O=C(CSc1nc2ccccc2s1)NNC(=O)Nc1ccc(Cl)c(Cl)c1 | -8% | ?
Cc1c(Cl)cccc1NC(=O)Nc1c[nH]c(=O)[nH]c1=O | 2% | 20µM*
CCC/C=C(\CCC)C(NC(=O)C(C)(C)C)c1ccc(C(=O)OC)cc1 (stereo not drawn) | -3% | 3%
OCCCc1nc2ccccc2n1CCOc1ccccc1 | 2% | -10%
Nc1c(C(=O)Nc2ccc(F)c(F)c2)sc2nc(-c3ccncc3)ccc12 | -3% | -3%
CCc1ccc(NC(=O)C(=O)NCC(c2ccc3c(c2)OCO3)N2CCOCC2)cc1 (stereo not drawn) | 1% | -3%
O=C(COC(=O)CCCNC(=O)c1ccc(Cl)cc1)Nc1cc(Cl)c(Cl)cc1Cl | -12% | -4%
SMILES | Cruzain inh Det | Cruzain inh noDet
Cc1ccc2c(CC(=O)N3CCN(c4cccc(Cl)c4)CC3)coc2c1C | -16% | 3%
CCc1ccc(NC(=O)CSc2nc(C)c(C(=O)Nc3ccc(Cl)cc3)c(-c3ccc(OC)cc3)c2C#N)cc1 | -2% | 7.9µM*
Cc1nc(N)sc1-c1csc(Nc2ccc(Cl)cn2)n1 | 28µM* | 16µM*
COc1ccc(Cl)cc1Nc1nc(-c2sc(NC(=O)c3ccccc3)nc2C)cs1 | 2% | 6.3µM*
Cc1ccc(C)c(NC(=O)C(Sc2nc3ccccc3c(=O)n2CC(C)C)c2ccccc2)c1 (stereo not drawn) | -1% | 20µM*
Cc1c(Cl)cccc1NC(=O)c1ccc2c(c1)CCN2S(=O)(=O)c1ccccc1 | -3% | 19%
COc1cccc(C(=O)Nc2ccc3nc(SCc4ccc(C)cc4)sc3c2)c1 | -2% | -19%
CCOCCOC(=O)c1[nH]c2c(c1C)C(=O)CC(c1ccc(N(C)C)cc1)C2 (stereo not drawn) | -2% | 10%
CCc1ccc(CN2CCc3nc(N4CCN(c5ccccc5F)CC4)ncc3C2)cc1 | 0% | 3%
Cc1[nH]nc(-c2ccc(OCc3cnn(-c4ccccc4)c3)cc2O)c1Oc1ccc(F)cc1 | 8% | ?
CCOc1ccc(CN2C(=O)c3ccccc3C2C(=O)NCCc2ccc(OC)c(OC)c2)cc1 (stereo not drawn) | 1% | ?
COc1ccc(OC)c(NC(=O)CC2SC(=Nc3ccccc3)N(CCc3ccccn3)C2=O)c1 (stereo not drawn) | -4% | ?
O=C1C=CC(=O)c2c(O)cccc21 | -20% | 7.9µM*
COc1cc(/C=N/Nc2ccccc2)ccc1OC(=O)c1cccs1 | -3% | 13µM*
CC(C)=CCCC(C)C1CC[C@@]2(C)C3=C(CC[C@@]12C)C1(C)CCC(O)C(C)(C)C1CC3 (stereo partly drawn) | -3% | ?
CC(=O)OCCCNc1cc(SCc2ccco2)c2nonc2c1[N+](=O)[O-] | -21% | -17%
COc1ccccc1/C=C/c1nc(C#N)c(N2CCCCC2)o1 | -25% | -1%
COCCn1c(=O)c(CCc2ccccc2)nc2cnc(Nc3cccc(OC)c3)nc21 | 3% | 1%
Cc1ccc(CNc2nc(N)c([N+](=O)[O-])c(Nc3ccc(F)cc3)n2)cc1 | 0% | 16µM*
O=C(O)c1cc(N/N=C/c2ccc3c(c2)OCCO3)ccc1Cl | -8% | -1%
CCCCn1c(SCC(=O)NCc2ccco2)nc2c(sc3ccccc32)c1=O | -2% | 10µM*
Cc1ccc(N2CCN(C(=O)c3c(C)oc4ncnc(N5CCCCC5)c34)CC2)c(C)c1 | 0% | 13%
COc1ccc(C2CC(=O)N3CN(C4CCCCC4)CSC3=C2C#N)cc1 (stereo not drawn) | 20µM* | 12%
COc1ccccc1C(=O)Nc1cccc(C(=O)OCc2cc(=O)n3cc(C)sc3n2)c1 | -2% | 19%
CCc1nn(CC(=O)N2CCN(c3ccc(OC)cc3)CC2)c(=O)c2cc3sccc3n12 | -2% | -5%
SMILES | Cruzain inh Det | Cruzain inh noDet
Cc1ccc(NC(=S)N(Cc2cccs2)Cc2cc3cc(C)ccc3[nH]c2=O)cc1 | -6% | 16µM*
O=c1c2c(n3nnnc3n1Cc1ccccc1)-c1ccccc1CC21CCCC1 | 4% | 25µM*
Cc1cccc(NC(=O)C2CCN(c3cnccn3)CC2)c1 | -2% | -5%
CCCCN(C)CCCNC(=O)Cn1ncc2c3ccccc3n(Cc3ccccc3)c2c1=O | 5% | 15%
CS(=O)(=O)Nc1cccc(-c2cc(NCc3ccccc3)ncn2)c1 | -3% | -1%
CCC(C)NC(=O)CSc1nc2cc3c(cc2c(=O)n1CCCCCC(=O)NCc1ccc2c(c1)OCO2)OCO3 (stereo not drawn) | 2% | 6%
CCc1nnc(NC(=O)CSc2nc3c([nH]c4ccccc43)c(=O)n2-c2cc(C)cc(C)c2)s1 | -1% | -8%
CCCn1c2ccccc2c2nnc(SC(CC)C(=O)Nc3sc4c(c3C#N)CCCC4)nc21 (stereo not drawn) | 0% | 10µM*
O=C(Nc1nnc(SCC(=O)N2CCOCC2)s1)c1ccccc1Cl | -5% | -9%
COc1ccc(C)cc1S(=O)(=O)N(CC(=O)Nc1cccc([N+](=O)[O-])c1)c1ccc(C)c(C)c1 | -6% | 32µM*
Cc1ccc(NC(=O)CN2CCC(NC(=O)C3CCCCC3)CC2)c(Br)c1 | -2% | -13%
COc1cccc(C2C(C(=O)Nc3ccc(Cl)cc3)=C(C)Nc3c(C(=O)Nc4ccccc4)cnn32)c1OC (stereo not drawn) | -5% | ?
COc1cc(OC)cc(N2C(=O)N(CC(=O)c3ccc(F)cc3)c3ccccc3S2(=O)=O)c1 | 0% | ?
